Test results as given in ChEMBL document CHEMBL1201862, “PubChem BioAssay data set” (2004).
Hit rate of the full screen: of about 58,000 sequences, about 4,100 (7.1%) were called active. Cut-off read from the data, not from the text of the source: active = GI50 up to about 1.1 µM and inactive = higher. Not all results are given here. Results with a measured potency or affinity are listed apart.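 Interpolation was linear, between the two tested concentrations surrounding the appropriate level; five concentrations were tested over 48 hours in 96-well plates. GI50 marks 50% less growth.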

The substances below were run on U-251 (assay: NCI tumour cell line growth inhibition, 48 h).

Question: With “[Bis(aminomethyl)diethylsilane]tetrachloroplatinum(IV), CHEMBL2146203” as the substance, how does the GI50 read?
Answer: 2 µM

Question: “[Bis(aminomethyl)pentamethylenesilane]tetrachloropaltinum(IV), CHEMBL2146204” was tested. Which GI50 did it give?
Answer: 2.94 µM

Question: “[Bis(aminomethyl)tetramethylenesilane]tetrachloropaltinum(IV), CHEMBL2146189” was tested. Which GI50 did it give?
Answer: 3.59 µM

Question: “[Bis(aminomethyl)ethylmethylsilane]tetrachloroplatinum(IV), CHEMBL2146192” was tested. Which GI50 did it give?
Answer: 6.07 µM

Question: CISPLATIN, CHEMBL11359 was tested. Which GI50 did it give?
Answer: 1.92 µM

Question: For “cis-Bis[[(trimethylsilyl)methyl]amino]tetrachloroplatinum(IV), CHEMBL2146191”, which GI50 is on record?
Answer: 14.9 µM

Question: With “[Bis(aminomethyl)dimethylsilane]dichloroplatinum (II), CHEMBL2146201” as the substance, how does the GI50 read?
Answer: 33.5 µM

Question: “[Bis(aminomethyl)tetramethylenesilane]dichloropaltinum(II), CHEMBL2146205” was tested. Which GI50 did it give?
Answer: 30.3 µM

Question: With “[Bis(aminomethyl)dimethylsilane]tetrachloroplatinum(IV), CHEMBL2146190” as the substance, how does the GI50 read?
Answer: 9.42 µM

Question: How did the GI50 turn out when “mu-(1,7-nanodiamine-N,N')bis-(cis-aminedichloroplatimum (II)), CHEMBL2146215” was run?
Answer: 10.3 µM

Question: With “[Bis(aminomethyl)pentamethylenesilane]dichloropaltinum(II), CHEMBL2146202” as the substance, how does the GI50 read?
Answer: 2.93 µM
